The structures appear in SMILES notation. Structures can show the parent of a compound that is named as a salt.

We go through 39 molecules from the supplement of paper PMC9844399.
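Further: Hoechst-stained nuclei counted by automated confocal imaging of four fields per well in 384-well plates, with the robust Z-score based on the per-plate DMSO median and robust SD.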

This assay deals with HeLa. Briefly: nuclear count per well, robust Z-score vs DMSO; higher = more cells (less toxicity). To be noted: 10 µM; 6 h.
`O=C(O)c1ccccc1Nc1cccc(C(F)(F)F)c1` [Flufenamic acid]: the “nuclear count per well” value came to 0.548.
For `CCCCCCCCCCCCCCCC(=O)C1=C(O)[C@@H](CO)OC1=O`, the “nuclear count per well” value was found to be 0.247.
The value for `CCC1(c2ccccc2)C(=O)NCNC1=O` [Primidone] was 0.218; that for `CC(C)[C@@H]1NC(=O)[C@H](Cc2ccccc2)NC(=O)[C@@H](CC(=O)O)NC(=O)CNC(=O)[C@H](CCCN=C(N)N)NC1=O` [Cyclo [Arg-Gly-Asp-D-Phe-Val]] was -1.15; that for `NC(N)=NCCNS(=O)(=O)c1cccc2cnccc12` was -1.09.
Under `O=C(O)COCCN1CCN([C@H](c2ccccc2)c2ccc(Cl)cc2)CC1` [Levocetirizine Dihydrochloride] stands 0.431; under `c1ccc2c(c1)CCCC2C1=NCCN1` (centres undefined), 0.0582.
Under `CCCCCCCCc1ccc(CCC(N)(CO)CO)cc1` stands -0.882; under `C[C@H]1O[C@H](O[C@H]2[C@H](O)[C@@H](O)[C@@H](O[C@H]3[C@H](O)[C@@H](O)C(O)O[C@@H]3CO)O[C@@H]2CO)[C@H](O)[C@@H](O)[C@@H]1N[C@H]1C=C(CO)[C@@H](O)[C@H](O)[C@H]1O` (some centres undefined) [Acarbose], -0.918; under `N#Cc1ccc(C(c2ccc(C#N)cc2)n2cncn2)cc1` [Letrozole], -0.474.
Consider `CC1=C(/C=C/C(C)=C/C=C/C(C)=C\C(=O)O)C(C)(C)CCC1` [13-cis retinoic acid], for which the “nuclear count per well” value worked out at 0.404.
Under `C[C@H]1C[C@@H]2[C@H]([C@@H](O)C[C@@]3(C)[C@H]2CC[C@]3(O)C(=O)CO)[C@@]2(C)C=CC(=O)C=C12` [Methylprednisolone] stands -0.0774.
For the molecule `N[C@H]1C(O)O[C@H](CO)[C@@H](O)[C@@H]1O` (some centres undefined) [Glucosamine HCl], the “nuclear count per well” value was 1.11.
With `CC1CNc2c(cccc2S(=O)(=O)N[C@@H](CCCNC(=N)N)C(=O)N2CC[C@@H](C)C[C@@H]2C(=O)O)C1` (some centres undefined) [Argatroban], the “nuclear count per well” value stood at 0.652.
Consider `CN1CC[C@@H](NC(=O)Nc2ccc(C#N)cc2)C[C@@H]1c1nc2ccccc2[nH]1`, for which the “nuclear count per well” value was -0.634.
Under `Cc1cc(C(=O)NNCc2ccccc2)no1` [Isocarboxazid] stands 0.132; under `CCN(CC)CC#CCOC(=O)C(O)(c1ccccc1)C1CCCCC1` (centres undefined) [Oxybutynin Chloride], -1.31.
Under `CC[C@H](C)C(=O)O[C@H]1C[C@@H](C)C=C2C=C[C@H](C)[C@H](CC[C@@H](O)C[C@@H](O)CC(=O)O)[C@H]21` [Lovastatin Sodium Salt] stands -0.099.
Under `COc1cc(CNC(=O)CCCC/C=C/C(C)C)ccc1O` [E-Capsaicin] stands 1.21; under `O=C(O)c1ccccc1Nc1ccccc1` [N-Phenylanthranilic acid], -2.93; under `O=C1NC(=O)C(c2ccccc2)(c2ccccc2)N1` [Phenytoin], -0.208.
As for `O=C(NOCC1CC1)c1ccc(F)c(F)c1Nc1ccc(I)cc1Cl`, the “nuclear count per well” value is -0.208.
`O=NN(CCCl)C(=O)NC1CCCCC1` [Lomustine]: the “nuclear count per well” value was -0.3.
Under `COc1cc(/C=C/C(=O)CC(=O)/C=C/c2ccc(O)c(OC)c2)ccc1O` [Curcumin] stands -1.34; under `Cc1cc(-c2ncc(CC(=O)Nc3ccc(-c4cnccn4)cn3)cc2C)ccn1`, 1.55.
Under `COC(C)(C)CCCC(C)C/C=C/C(C)=C/C(=O)O` (centres undefined) [Methoprene acid] stands -0.753; under `CC(C)NCC(O)c1ccc(NS(C)(=O)=O)cc1` (centres undefined), 0.48; under `C#C[C@]1(O)CC[C@H]2[C@@H]3CCC4=Cc5oncc5C[C@]4(C)[C@H]3CC[C@@]21C` [Danazol], -0.75.
The value for `Nc1c(CC(=O)O)cccc1C(=O)c1ccc(Br)cc1` [Bromfenac] was 0.258.
With `CCOC(=O)[C@H](CCc1ccccc1)N[C@@H](C)C(=O)N1Cc2cc(OC)c(OC)cc2C[C@H]1C(=O)O`, the “nuclear count per well” value was -0.0857.
The value for `COC(=O)C1=C(C)NC(C)=C(C(=O)OC(C)C)C1c1cccc2nonc12` (centres undefined) [Isradipine] was -1.15; that for `Cc1nccn1CC1CCc2c(c3ccccc3n2C)C1=O` (centres undefined) [Ondansetron] was 0.0277; that for `Nc1ccc2c3c(cccc13)C(=O)NC2=O` [4-Amino-1,8-naphthalimide] was 1.52.
The value for `O=S(=O)(O)CCS` [Mesna] was -0.802; that for `CCOC(=O)c1ncn2c1CN(C)C(=O)c1cc(F)ccc1-2` [Flumazenil] was -0.752.
Under `C=C(c1ccc(C(=O)O)cc1)c1cc2c(cc1C)C(C)(C)CCC2(C)C` [Bexarotene] stands -0.918; under `Nc1ccc(O)c(C(=O)O)c1` [Mesalamine (5-Aminosalicylic Acid)], 0.164.
With `Oc1c(Cl)cc(Cl)c(Cl)c1Cc1c(O)c(Cl)cc(Cl)c1Cl` [Hexachlorophene], the “nuclear count per well” value was -1.26.
For the molecule `Clc1ccc(COC(Cn2ccnc2)c2ccc(Cl)cc2Cl)cc1` (centres undefined) [Econazole nitrate], the “nuclear count per well” value came out at 0.426.
